# HSV augment: increases HSV replication in cells. HSV replication augmentation in cells, fold increase. maximum fold increase. 220,000 tested, 0.005% active. AID 1956; in the data active = maximum fold increase above about 1.5; inconclusive = no clear call, values can overlap the other calls; tested in PC3 cells
# GC-A act: GC-A (human) enzyme activation; 370,000 tested, 0.14% active; P16066; activation, % at 10 µM; HEK293 GC-A cells, cGMP TR-FRET, EC30 ANP; 0% at EC30 ANP, 100% saturating ANP; in the data active = activation above about 40%
# TAG inh: reduces triacylglycerol accumulation in H9c2 cells. Nile Red lipid (TAG) fluorescence; cells loaded with 200 µM oleic acid. inhibition, % at 12.5 µM. 230,000 tested, 0.66% active. AID 651582;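 active = pattern-corrected inhibition of lipid staining of at least 50% with the nuclear-stain viability signal not falling by more than 50%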;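 also: 0% = DMSO wells and 100% = triacsin C control wells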
# Efflux pump mplx: inhibitors of Candida antifungal efflux pumps expressed in yeast. inhibition, % at 10 µM. S. cerevisiae Candida pump triplex, Nile Red efflux. 330,000 tested, 0.44% active. AID 485275;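 active = plate passing quality check with inhibition over a set limit, or well fluorescence over plate mean plus 4 SD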;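 also: Nile Red retained in pooled yeast measured as flow cytometry median fluorescence; 0% = buffer negative control and 100% = Enniatin B positive control; higher means more Nile Red kept so more efflux inhibition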
# NPR2 activator: GC-B (human) receptor activation; P20594; HEK293-GC-B cells, CNP EC30, cGMP TR-FRET; 0% at EC30 CNP, 100% saturating CNP; activation, % at 10 µM; 370,000 tested, 0.11% active;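 active = activation at 10 µM reaching about 35% in either raw or pattern-adjusted values, limit read from the data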
# Target sequence (P20594 whole entry, looked up): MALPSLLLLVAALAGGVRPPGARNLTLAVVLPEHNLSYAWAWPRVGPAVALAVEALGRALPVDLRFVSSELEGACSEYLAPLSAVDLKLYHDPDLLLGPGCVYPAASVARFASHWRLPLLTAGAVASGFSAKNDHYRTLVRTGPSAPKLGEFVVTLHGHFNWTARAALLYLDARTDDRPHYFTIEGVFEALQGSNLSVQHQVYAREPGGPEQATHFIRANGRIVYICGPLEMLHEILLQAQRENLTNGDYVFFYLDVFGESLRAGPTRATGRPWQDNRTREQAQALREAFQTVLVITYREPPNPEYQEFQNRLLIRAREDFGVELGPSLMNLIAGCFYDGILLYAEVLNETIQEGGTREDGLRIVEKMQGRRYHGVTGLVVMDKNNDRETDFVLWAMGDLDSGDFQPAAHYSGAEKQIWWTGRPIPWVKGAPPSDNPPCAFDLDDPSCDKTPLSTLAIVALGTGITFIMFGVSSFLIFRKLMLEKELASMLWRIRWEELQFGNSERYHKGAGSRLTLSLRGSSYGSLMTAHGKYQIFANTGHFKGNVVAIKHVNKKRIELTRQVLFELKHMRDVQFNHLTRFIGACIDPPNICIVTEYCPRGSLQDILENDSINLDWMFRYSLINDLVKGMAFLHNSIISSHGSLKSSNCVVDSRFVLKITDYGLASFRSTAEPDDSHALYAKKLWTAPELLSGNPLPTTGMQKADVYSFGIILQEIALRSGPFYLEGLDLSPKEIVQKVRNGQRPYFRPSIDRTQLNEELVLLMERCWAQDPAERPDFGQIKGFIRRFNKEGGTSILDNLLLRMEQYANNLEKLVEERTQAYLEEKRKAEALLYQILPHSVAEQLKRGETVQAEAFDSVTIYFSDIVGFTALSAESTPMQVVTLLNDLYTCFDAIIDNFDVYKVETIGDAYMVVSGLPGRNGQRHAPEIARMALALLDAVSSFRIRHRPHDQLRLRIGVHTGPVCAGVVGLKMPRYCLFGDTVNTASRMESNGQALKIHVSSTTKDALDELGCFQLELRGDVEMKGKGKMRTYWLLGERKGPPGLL
# Bfl-1 A1 inh: inhibitors of the anti-apoptotic protein A1, read as caspase activation. AID 2462. 330,000 tested, 0.066% active. MEF A1-2A-BIM cells, Caspase-Glo 3/7 luminescence, 3 h; percent of clofoctol response, vehicle zero. caspase activation, % (no concentration beside the values);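 active = over half of replicate activation scores above 10%, or exactly half above 10 with the replicate mean above 10; inconclusive = replicate mean below 10 yet half the replicates above 10; inactive = over half of replicates below 10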
# Yeast cmpd fluor: flagged as fluorescent in efflux inhibitor counter-screen | shares compounds with Efflux pump mplx | S. cerevisiae AD/pABC3, compound fluorescence, flow cytometry | AID 588517 | fluorescence ratio to DMSO, % at 10 µM | 1,700 tested, 4% active;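 active = fluorescence ratio to DMSO above its plate's cutoff, the plate mean ratio plus 5 SD, cut at about 210% in these data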;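 also: unstained yeast with no Nile Red so the signal is compound autofluorescence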
# Mdr1 pump inh: blocks the Candida albicans Mdr1 efflux pump in yeast | shares compounds with Efflux pump mplx | S. cerevisiae AD/CaMDR1, Nile Red efflux, flow cytometry | inhibition, % at 10 µM | 1,700 tested, 1% active; in the data active = inhibition above about 26%;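 also: 0% = DMSO vehicle and 100% = reference inhibitor; higher means more Nile Red retained so more efflux inhibition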
# CaCdr2 efflux inh: inhibitors of Candida albicans Cdr2 efflux pump. shares compounds with Efflux pump mplx. Nile Red retention ratio vs DMSO, % at 10 µM. S. cerevisiae AD/CaCDR2, Nile Red retention, flow cytometry. AID 588520. 1,700 tested, 4% active; in the data active = Nile Red retention ratio vs DMSO above about 190%;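 also: higher ratio means more blocking of Cdr2 efflux of the dye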
# CaCdr1 efflux inh: Candida Cdr1 efflux pump inhibition; 1,700 tested, 1% active; S. cerevisiae AD/CaCDR1, Nile Red efflux, flow cytometry; inhibition, % at 10 µM; AID 588522; shares compounds with Efflux pump mplx;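 active = inhibition above the screen-wide mean plus twice its standard deviation, cut at about 32% in these data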
# * = called active by the depositor; i = inactive; ? = inconclusive; . = no result given. A selection: hits, their analogues and other compounds. The true share with any hit is near 1%.
SMILES,HSV augment,GC-A act,TAG inh,Efflux pump mplx,NPR2 activator,Bfl-1 A1 inh,Yeast cmpd fluor,Mdr1 pump inh,CaCdr2 efflux inh,CaCdr1 efflux inh
CC(C)(C)OC(=O)N1CCC2(CC1)Oc1ccc(F)cc1C(=O)C21CC(c2ccc(Cl)cc2)=NO1 (centres undefined),i,.,.,0.2,.,-0.1,.,.,.,.
COc1ccc(C(=O)CC(=O)C(=O)Nc2ccc(OC)c(Cl)c2)cc1,.,-4.5,.,0.3,-1.0,0.6,.,.,.,.
Cc1nc(SCC(=O)N(C)c2ccccc2)[nH]c(=O)c1C,.,-0.9,.,.,-2.1,.,.,.,.,.
CCCn1c(-c2cc(OC)c(OC)c(OC)c2)nc2c1c(=O)[nH]c(=O)n2Cc1ccccc1,.,0.0,.,0.7*,-2.5,0.8,99.3,-0.1,110.2,0.0
c1cc2ccc3ccc(CN4CCOCC4)c4ccc(c1)c2c34,i,-5.5,.,1.1*,1.4,0.0,105.8,0.0,100.7,0.1
COc1ccccc1C=NNC(=O)NN=Cc1ccccc1OC,.,-1.5,16.6,.,-3.6,.,.,.,.,.
CCCCNC(=S)N(C)/N=C/c1ccc(OCC(=O)Nc2c(C)cc(C)cc2C)c(OC)c1,i,6.0,.,0.1,14.6,0.1,.,.,.,.
Cn1cnc([N+](=O)[O-])c1Oc1cccc2ccccc12,i,-0.8,.,1.1*,2.3,-0.2,103.1,0.1,113.8,0.0
CCOC(=O)Cn1cc(CN2C(C(=O)OC)CN(Cc3ccc(C)cc3)CCS2(=O)=O)nn1 (centres undefined),.,4.1,.,.,0.9,.,.,.,.,.
O=[N+]([O-])c1cc(S(=O)(=O)N2CCCC2)ccc1O,i,-1.8,1.4,0.0,2.2,0.1,.,.,.,.
CN(Cc1ccc(F)cc1)C(=O)c1cccc2c1C(=O)N(Cc1cccnc1)C2,.,3.4,.,.,-1.2,.,.,.,.,.
CCn1ncc(/C=N\NC(=O)COc2cc(C)cc(C)c2)c1C,i,0.8,.,12.6*,-3.7,0.2,101.8,-0.3,103.6,0.0
NC(=O)c1nc(-c2cccs2)nc2c1[nH]c(=O)n2-c1ccc(F)cc1,i,-2.1,3.9,0.3,-6.6,0.3,103.0,-0.1,106.0,0.0
O=C(Nc1cccc(N2C(=O)C=CC2=O)c1)c1cccs1,.,37.1,-3.9,0.1,-4.2,1.5,.,.,.,.
O=S(=O)(Cc1ccccc1)N1CCN(Cc2ccc3c(c2)OCO3)CC1,i,3.2,-5.4,1.1*,1.5,-0.1,103.4,-0.3,93.0,-0.1
O=C(c1ccc2c(c1)OCO2)N1CCC2(CC1)Oc1ccc(F)cc1C(=O)C21CC(c2ccc(Cl)cc2)=NO1 (centres undefined),i,0.6,4.1,23.3*,0.9,0.0,106.7,26.1*,110.3,0.6
COc1ccc(OCCSc2nnc(CCNC(=O)c3ccc(OC)cc3)n2C)cc1,i,-11.6,.,23.7*,-6.0,1.3,104.6,-0.1,106.0,-0.1
CCCCNC(=O)C[C@H]1C(=O)N(CCCOC)C2=CCCCC[C@]21C(=O)OC,.,0.1,.,.,0.5,.,.,.,.,.
COc1cc(/C=C2\SC(=S)N(NC(=O)c3cccnc3)C2=O)ccc1O,?,-1.0,-21.3,0.0,1.8,0.7,103.1,-0.1,107.2,0.0
COc1ccc(CN(CCN2CCOCC2)C(=O)c2cccc(F)c2F)cc1OC,.,-2.9,.,.,3.2,.,.,.,.,.
COc1ccc2nc(C)cc(Sc3nc4ccccc4s3)c2c1,i,-19.2,.,1.0*,-5.3,0.4,88.8,-0.1,98.1,0.0
O=c1c(-c2ccccc2)c(O)c2cccc3c2n1CCC3,i,1.9,19.3,0.2,1.1,-0.9,.,.,.,.
COc1ccc(/C=C2\SC(c3ccc(C)cc3)=NC2=O)cc1OC,i,11.5,.,0.8*,-7.8,0.4,109.5,0.1,91.4,-0.1
COc1ccc(-n2c(SCC(=O)N3CCCC3)nnc2-c2ccncc2)cc1,.,-0.1,.,.,7.1,.,.,.,.,.
COc1ccc(N2CCN(CCCNC(=O)COc3ccc(F)cc3)CC2)cc1,.,1.5,.,.,-7.1,.,.,.,.,.
SMILES,HSV augment,GC-A act,TAG inh,Efflux pump mplx,NPR2 activator,Bfl-1 A1 inh,Yeast cmpd fluor,Mdr1 pump inh,CaCdr2 efflux inh,CaCdr1 efflux inh
CN1CCN(C(=O)/C=C/c2ccc([N+](=O)[O-])cc2)CC1,i,1.9,.,12.4*,-3.1,0.2,98.2,-0.1,89.3,-0.1
CC1CCN(C(=O)c2ccc(NS(C)(=O)=O)cc2)CC1,i,0.1,.,0.6*,5.5,-0.6,99.0,-0.3,107.2,-0.1
Cc1ccc(S(=O)(=O)N2CCC(c3nc4c(nnn4Cc4ccccc4)c(=O)[nH]3)CC2)cc1,i,4.7,.,0.8,5.3,0.2,.,.,.,.
CCOC(=O)C(C(=O)OCC)c1cc(Br)c2noc3c2c1C(=O)c1ccccc1-3,.,-47.3,.,0.8*,-34.6,10.5*,826.4*,0.5,193.0*,0.3
Cc1ccc(S(=O)(=O)c2nc(Nc3ccccc3N3CCOCC3)sc2Cl)cc1,i,2.0,.,7.5*,-1.1,1.1,99.7,-0.1,98.7,0.1
Cc1ccc(S(=O)(=O)Nc2ccc(O)c(Sc3ncn[nH]3)c2)cc1,i,1.4,8.4,2.0*,2.6,0.6,105.0,-0.4,95.1,0.1
CCOC(=O)CC[C@@]1(C(=O)OCC)C[C@@H](CC(=O)N2CCCC2)C(=O)N2CCCC=C21,.,1.8,.,.,-0.2,.,.,.,.,.
COc1ccc(Nc2nc(N)c(C(=O)c3ccc(F)cc3)s2)cc1,.,-6.5,.,12.3*,-14.0,0.5,97.8,0.0,96.0,0.0
CCOC(=O)C1NN=C(C(=O)c2ccccc2)C1c1ccccc1 (centres undefined),i,-0.6,.,0.0,-1.9,-0.5,.,.,.,.
COc1ccc(Cn2nnc3c(=O)[nH]c(C4CCN(S(=O)(=O)c5ccc(C)cc5)CC4)nc32)cc1,.,-1.4,.,0.1,-6.6,-0.6,111.5,0.1,109.9,0.2
COc1ccc(-n2c(SCC(=O)Nc3ccccc3-c3ccccc3)nnc2-c2ccccc2)cc1,.,-25.9,.,.,-16.4,.,.,.,.,.
Cc1ccc(S(=O)(=O)Nc2ccc(-n3cnnn3)cc2)cc1,.,-1.3,-6.9,0.9*,-1.3,-1.3,103.4,-0.1,101.5,-0.4
CCOC(=O)c1c(/N=C/N(C)C)sc(/C=N/Nc2ccccc2)c1-c1ccc(Cl)cc1,i,0.1,.,0.6*,-7.8,0.4,103.1,-0.1,113.8,0.0
